Screening results (PubChem BioAssay)
In the library only some 0.98% were active in any assay of this set; here they are far more common.
LANA DNA inh = blocks KSHV LANA C-terminal domain binding to DNA; MBP-C-LANA/FAM-LBS DNA binding, fluorescence polarization; inhibition, % at 9 µM; 340,000 tested, 0.078% active;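 active = highest replicate inhibition at or above 60% at 9 µM, even if other replicates fall short; inactive = all replicates below 60% inhibition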;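 also: 0% = neutral control wells and 100% = 4 µM acridine orange control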
LANA-H2B inh = blocks KSHV LANA binding to histone H2A/H2B; Q9QR71; cell-free LANA-H2A/H2B peptide, fluorescence polarization; inhibition, % (no concentration beside the values); 320,000 tested, 0.6% active; AID 2629; in the data active = inhibition mostly above about 10%, no sharp cut-off; inactive = mostly below about 6.7%
Keap1-Nrf2 PPI = disrupts human Keap1 binding to Nrf2 peptide; Keap1 Kelch-Nrf2 peptide fluorescence polarization, 1536-well; inhibition, % at 9.4 µM; 340,000 tested, 0.15% active; in the data active = inhibition above about 12%;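 also: human Keap1 Kelch domain with fluorescein labeled Nrf2 9mer peptide probe; 0% = neutral control wells and 100% = peptide positive control; higher means more block of Keap1 binding to Nrf2 peptide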
Target sequence (Q14145 whole entry, looked up, the tested form may be a part): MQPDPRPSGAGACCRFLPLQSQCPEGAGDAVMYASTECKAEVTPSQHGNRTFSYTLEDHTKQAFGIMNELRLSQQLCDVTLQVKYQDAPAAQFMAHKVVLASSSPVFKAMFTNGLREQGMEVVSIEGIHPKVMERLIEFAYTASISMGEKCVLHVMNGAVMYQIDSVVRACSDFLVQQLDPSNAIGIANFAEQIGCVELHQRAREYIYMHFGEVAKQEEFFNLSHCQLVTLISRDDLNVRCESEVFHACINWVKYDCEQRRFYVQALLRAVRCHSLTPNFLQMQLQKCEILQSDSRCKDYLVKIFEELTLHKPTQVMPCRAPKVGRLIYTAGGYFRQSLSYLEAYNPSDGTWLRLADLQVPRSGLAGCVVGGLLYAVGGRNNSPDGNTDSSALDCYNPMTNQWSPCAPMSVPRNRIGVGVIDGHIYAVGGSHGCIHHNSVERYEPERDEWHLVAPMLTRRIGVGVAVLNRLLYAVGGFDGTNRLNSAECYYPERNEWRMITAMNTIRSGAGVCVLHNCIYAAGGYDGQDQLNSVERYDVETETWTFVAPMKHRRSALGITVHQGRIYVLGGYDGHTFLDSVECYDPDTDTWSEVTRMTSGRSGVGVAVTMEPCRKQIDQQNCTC
cardiac RTF act = increases calcium sensitivity of human cardiac regulated thin filaments. P19429+P45379. IANBD-labeled TnC RTF fluorescence at EC20 calcium; 0% EC20 calcium, 100% full calcium. activation, % at 7.2 µM. 340,000 tested, 0.24% active;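 active = activation above the mean over all tested compounds plus 3 SD, cut at about 30% in these data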;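 also: rise in fluorescence read as greater calcium sensitivity of cardiac thin filaments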
Cardiac RTF inh = cardiac RTF calcium desensitization. IANBD-labeled cardiac RTF, Ca2+ fluorescence. inhibition, % at 7.15 µM. 340,000 tested, 0.12% active;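 active = inhibition above the mean inhibition of all tested compounds plus 3 SD, cut at about 17% in these data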;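 also: assay run at fixed EC70 calcium of 1.6 mM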
* marks the source's active call; other numbers are inactive results.

Screening Cc1c(C)c2ccc(OCC(=O)N3C[C@H]4C[C@@H](C3)c3cccc(=O)n3C4)c(C)c2oc1=O returned LANA DNA inh 1, LANA-H2B inh 1, Keap1-Nrf2 PPI -5, cardiac RTF act 6 and Cardiac RTF inh -1.
Cc1cccc(N2C(=O)/C(=C/c3ccc(N4CCN(C)CC4)o3)C(=O)NC2=S)c1C was read as LANA DNA inh -33, LANA-H2B inh -24, Keap1-Nrf2 PPI -154, cardiac RTF act 89* and Cardiac RTF inh -45.
`CC(C(=O)c1c[nH]c2ccccc12)N1CCOCC1` (configuration not stated) gave LANA DNA inh -1, LANA-H2B inh 0, Keap1-Nrf2 PPI 1, cardiac RTF act 4 and Cardiac RTF inh -8.
`O=C1NC(=O)N(Cc2ccccc2)C(=O)/C1=C\N1CCCc2ccccc21` gave LANA DNA inh -1, LANA-H2B inh -4, Keap1-Nrf2 PPI -34, cardiac RTF act 36* and Cardiac RTF inh -62.
For COc1ccccc1C(=O)Nc1ccc2c(c1)CC1(C(=O)N(C)C(=O)N(C)C1=O)C1CCCN21 (configuration not stated) the results were LANA DNA inh -1, LANA-H2B inh -5, Keap1-Nrf2 PPI 1, cardiac RTF act -3 and Cardiac RTF inh -2.
Screening O=Cc1c(C(=O)O)n(Cc2ccc(Cl)cc2)c2ccccc12 returned LANA DNA inh -11, LANA-H2B inh 10, Keap1-Nrf2 PPI -85, cardiac RTF act 320* and Cardiac RTF inh -343.
For O=C1NC(=O)N(c2ccc3c(c2)OCO3)C(=O)/C1=C\c1ccc(N2CCCCC2)o1 the results were LANA DNA inh -38, LANA-H2B inh -28, Keap1-Nrf2 PPI -58, cardiac RTF act 50* and Cardiac RTF inh -88.
For CC(=O)CCC(C)=O the results were LANA DNA inh -3, LANA-H2B inh active, Keap1-Nrf2 PPI 1, cardiac RTF act -2 and Cardiac RTF inh 3.
Cc1c(NS(=O)(=O)c2ccccc2)ccc([N+](=O)[O-])c1Cl was read as LANA DNA inh 0, Keap1-Nrf2 PPI 1, cardiac RTF act -2 and Cardiac RTF inh 1.
`CCCOc1ccc(C(C)=O)cc1Cc1c(O)[nH]c(=S)[nH]c1=O` gave LANA DNA inh -3, LANA-H2B inh 16*, Keap1-Nrf2 PPI -3, cardiac RTF act -3 and Cardiac RTF inh -4.
COP(=S)(OC)SCN1C(=O)c2ccccc2C1=O was read as LANA DNA inh 2, LANA-H2B inh 23*, Keap1-Nrf2 PPI -3, cardiac RTF act 3 and Cardiac RTF inh 10.
`Cc1cc(N(CCCl)CCCl)ccc1C=Cc1ccncn1` gave LANA DNA inh 0, Keap1-Nrf2 PPI -4, cardiac RTF act 79* and Cardiac RTF inh -95.
Screening O=C1NC(=O)C(=CN2CCc3ccccc32)C(=O)N1 returned LANA DNA inh 3, LANA-H2B inh 0, Keap1-Nrf2 PPI -1, cardiac RTF act 7 and Cardiac RTF inh -12.
Screening CCOc1ccc(N2C(=O)/C(=C/c3ccco3)C(=O)NC2=S)cc1 returned LANA DNA inh 20, LANA-H2B inh 6, Keap1-Nrf2 PPI -2, cardiac RTF act -40 and Cardiac RTF inh 56*.
Screening Cc1ccccc1N returned LANA DNA inh 0, LANA-H2B inh -1, Keap1-Nrf2 PPI -4, cardiac RTF act -4 and Cardiac RTF inh 2.
`Cc1cc(/C=C2\C(=O)NC(=O)N(C)C2=O)c(C)n1-c1ccc2c(c1)OCO2` gave LANA DNA inh 0, LANA-H2B inh -1, Keap1-Nrf2 PPI -6, cardiac RTF act 0 and Cardiac RTF inh -12.
`Cc1ccccc1-n1c(O)c(/C=C2/C(c3ccccc3)=Nc3ccccc32)c(=O)[nH]c1=O` gave LANA DNA inh 3, LANA-H2B inh -1, Keap1-Nrf2 PPI -3, cardiac RTF act -3 and Cardiac RTF inh -5.
Screening C=CCn1c(C)c(C=C2C(=O)NC(=O)NC2=O)c2ccccc21 returned LANA DNA inh 6, LANA-H2B inh -7, Keap1-Nrf2 PPI -8, cardiac RTF act 8 and Cardiac RTF inh -7.
Cc1cc(C(=O)N2CCC3(CC2)OCCO3)cs1 was read as LANA DNA inh 0, LANA-H2B inh 1, Keap1-Nrf2 PPI -5, cardiac RTF act 0 and Cardiac RTF inh -9.
OC(CCNCCc1c[nH]c2ccccc12)C(F)(F)Cl (configuration not stated) was read as LANA DNA inh 1, LANA-H2B inh 0, Keap1-Nrf2 PPI -1, cardiac RTF act 0 and Cardiac RTF inh 1.
For CCN(CC)C(=O)c1ccc(NC(=O)CNC(C)c2cccc3ccccc23)cc1 (configuration not stated) the results were LANA DNA inh 1, LANA-H2B inh -3, Keap1-Nrf2 PPI -3, cardiac RTF act 0 and Cardiac RTF inh 8.
OC12CCCCC1C(c1ccccc1)NCC2 (configuration not stated) was read as LANA DNA inh -1, LANA-H2B inh -10, Keap1-Nrf2 PPI 1, cardiac RTF act 210* and Cardiac RTF inh 3.
`C[N+]1(C)C2CCC1CC(OC(=O)C(CO)c1ccccc1)C2` (configuration not stated) gave LANA DNA inh 1, LANA-H2B inh -2, Keap1-Nrf2 PPI -3, cardiac RTF act 6 and Cardiac RTF inh 6.
Screening CC[C@H]1CN2CC[C@@]3(C(=O)Nc4ccccc43)[C@@H]2C[C@@H]1/C(=C\OC)C(=O)OC returned LANA-H2B inh 2.
Screening COc1cc(OC)c(C=O)c(OC(=O)N(C)C)c1 returned LANA DNA inh -1, LANA-H2B inh 4, Keap1-Nrf2 PPI -6, cardiac RTF act 6 and Cardiac RTF inh -8.
Screening CCOC(=O)Cc1csc(NC(=O)c2c(O)c3ccccc3n(CCC(C)C)c2=O)n1 returned LANA DNA inh 0, LANA-H2B inh 15*, Keap1-Nrf2 PPI 0, cardiac RTF act -4 and Cardiac RTF inh 6.
Cc1cc(C)c(C(=O)N2CCC3(CC2)OCCO3)c(C)c1 was read as LANA DNA inh -2, LANA-H2B inh 28*, Keap1-Nrf2 PPI -2, cardiac RTF act 5 and Cardiac RTF inh -3.
For COc1ccc(-n2c(O)c(C=NCCN3CCN(C(C)=O)CC3)c(=O)[nH]c2=S)cc1 the results were LANA DNA inh 1, LANA-H2B inh 5, Keap1-Nrf2 PPI 3, cardiac RTF act 0 and Cardiac RTF inh -9.
Screening CC(C(=O)c1c[nH]c2ccccc12)N1CCSCC1 (configuration not stated) returned LANA DNA inh 0, LANA-H2B inh 23*, Keap1-Nrf2 PPI -3, cardiac RTF act -4 and Cardiac RTF inh 2.
`Cc1ccccc1N1C(=O)NC(=O)/C(=C\c2cc(Br)c(N3CCOCC3)o2)C1=O` gave LANA DNA inh -39, LANA-H2B inh -36, Keap1-Nrf2 PPI -205, cardiac RTF act 64* and Cardiac RTF inh -51.
For O=C(CCN1CCCCC1)Nc1ccc(Br)cc1C(=O)c1ccccc1 the results were LANA DNA inh 1, LANA-H2B inh 19*, Keap1-Nrf2 PPI 0, cardiac RTF act -4 and Cardiac RTF inh 0.
For CC1(C)OC(c2ccccc2)=C/C(=C/C=C2C(=O)NC(=S)NC2=O)O1 the results were LANA-H2B inh -1.
